Test results: PubChem BioAssay (NCATS)
Inconclusive results are not listed. Entries that show only a call come without a potency. Active and inactive are the calls of the source. Calls come from the whole dose curve; as a rule, active = well fitted curve in the direction sought with a large enough effect; inconclusive = small, poorly fitted or top-dose-only effect, or another doubt; inactive = no such curve, though single readings can be large; an effect the other way counts as inactive or inconclusive.

molecular target: Furin (Homo sapiens) (UniProt P09958); test: Furin counterscreen qHTS for Zika virus inhibitors (AID 1347149); conditions: furin enzymatic counterscreen, fluorogenic substrate; series mostly up to 57.5 µM; note: nearly all actives have a fitted effect of over 70% in size
Sequence (P09958 whole entry, looked up): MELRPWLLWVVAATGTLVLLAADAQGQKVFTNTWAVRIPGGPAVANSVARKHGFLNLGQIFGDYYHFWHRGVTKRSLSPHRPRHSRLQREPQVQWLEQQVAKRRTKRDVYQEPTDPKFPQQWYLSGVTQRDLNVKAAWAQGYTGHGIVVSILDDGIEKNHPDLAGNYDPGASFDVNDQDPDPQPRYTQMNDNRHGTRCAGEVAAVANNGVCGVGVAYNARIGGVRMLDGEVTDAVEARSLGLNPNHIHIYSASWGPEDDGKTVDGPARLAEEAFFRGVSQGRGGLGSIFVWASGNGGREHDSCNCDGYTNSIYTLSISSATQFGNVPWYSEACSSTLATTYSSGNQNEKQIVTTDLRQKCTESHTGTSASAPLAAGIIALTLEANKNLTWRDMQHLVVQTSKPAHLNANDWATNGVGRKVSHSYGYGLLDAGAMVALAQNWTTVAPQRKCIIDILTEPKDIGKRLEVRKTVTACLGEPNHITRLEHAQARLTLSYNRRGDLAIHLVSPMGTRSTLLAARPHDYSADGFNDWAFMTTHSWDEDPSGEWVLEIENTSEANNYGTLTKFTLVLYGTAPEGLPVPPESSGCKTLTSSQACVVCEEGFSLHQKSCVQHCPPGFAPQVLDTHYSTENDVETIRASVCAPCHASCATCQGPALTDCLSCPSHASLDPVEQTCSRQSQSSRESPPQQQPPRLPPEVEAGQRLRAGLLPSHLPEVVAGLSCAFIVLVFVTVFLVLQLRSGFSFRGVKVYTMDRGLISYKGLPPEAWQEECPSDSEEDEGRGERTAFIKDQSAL
In short: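 Fluorogenic cleavage of BOC-RVRR-AMC (2 microM final, Km ~15 µM) was monitored (ex 340, em 450 nm) at 37C after 15 min RT preincubation of 5 nM furin with compounds in HEPES pH 7.0 buffer with CaCl2 and Triton X-100. Percent inhibition was fitted to a 4-parameter Hill curve.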
Potency is the fitted concentration of half-maximal effect.

Row | SMILES | Potency
1 | Oc1c(Cl)cc(Cl)cc1Sc1cc(Cl)cc(Cl)c1O | inactive
2 | Nc1nc2ncc(CNc3ccc(C(=O)N[C@@H](CCC(=O)O)C(=O)O)cc3)nc2c(=O)[nH]1 | 21.5 µM (active)
3 | O=C(Nc1ccc(Oc2ccc(Cl)cc2)c(Cl)c1)c1cc(I)cc(I)c1O | inactive
4 | Nc1ccn([C@@H]2O[C@H](CO)[C@@H](O)C2(F)F)c(=O)n1 | inactive
5 | COc1c(C)c2c(c(O)c1C/C=C(\C)CCC(=O)O)C(=O)OC2 | inactive
6 | CC(C)(C)CC(C)(C)c1ccc(OCCOCC[N+](C)(C)Cc2ccccc2)cc1 | inactive

system: Zika virus NS2B-NS3 protease (unlinked); test: Optimization of GU AMC qHTS for Zika virus inhibitors: Unlinked NS2B-NS3 protease assay (AID 1347151); conditions: recombinant ZIKV NS2B-NS3 protease, fluorogenic AMC substrate; series mostly up to 52.5 µM; note: nearly all actives have a fitted effect of over 80% in size
In short: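 Fluorescence read-out (340 nm ex / 450 nm em) of AMC peptide cleavage, taken immediately and after 15 min at room temperature (~20% conversion). Enzyme was the unlinked NS2B–NS3 complex at 25 nM in Tris pH 8.0 buffer.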

Row | SMILES | Potency
7 | O=C(O)c1cc2cc(Cc3cccnc3)ccc2o1 | inactive
8 | C[N+]1(CCCCC[N+]2(C)CCCC2)CCCC1 | inactive
9 | C[C@@H]1C(=O)NC2=Nc3cccc(Cl)c3CN21 | inactive
10 | N[C@H](CO)C(=O)O | inactive
11 | Nc1cc(Cl)c(NC2=NCCN2)c(Cl)c1 | inactive
12 | CCCC1O[C@@H]2C[C@H]3[C@@H]4CCC5=CC(=O)C=C[C@]5(C)[C@H]4[C@@H](O)C[C@]3(C)[C@]2(C(=O)CO)O1 (some centres not stated) | inactive
13 | COC(=O)[C@H]1[C@H]2C[C@H]3c4[nH]c5ccccc5c4CCN3C[C@H]2CC[C@@H]1O | inactive
14 | CC(CCc1ccccc1)NCC(O)c1ccc(O)c(C(N)=O)c1 (configuration not stated) | 26.7 µM (active)
15 | CCC(NC(C)C)C(O)c1ccc(O)c(O)c1 (configuration not stated) | inactive
16 | CC1(C)CCC(NC(=O)[C@@H](N)CCC(=O)O)CC1 | inactive
17 | O=C1CCC(c2ccc(-n3ccnc3)cc2)=NN1 | inactive
18 | Nc1ccn([C@@H]2O[C@H](CO)[C@@H](O)C2(F)F)c(=O)n1 | inactive
19 | COc1c(C)c2c(c(O)c1C/C=C(\C)CCC(=O)O)C(=O)OC2 | 24.1 µM (active)
20 | CCCn1c(=O)[nH]c(=O)c2[nH]cnc21 | inactive
21 | C[C@]12CC[C@@H]3c4ccc(O)cc4CC[C@H]3[C@@H]1CC[C@@H]2O | inactive
22 | CNCCC=C1c2ccccc2CCc2ccccc21 | inactive
23 | CC(C)COC(=O)OCN1C(=O)CN(CCN2CC(=O)N(COC(=O)OCC(C)C)C(=O)C2)CC1=O | inactive
24 | CNCCC(Oc1ccccc1C)c1ccccc1 (configuration not stated) | inactive
25 | COc1cc2c(cc1O)CC[C@@H]1[C@@H]2CC[C@]2(C)[C@@H](O)CC[C@@H]12 | inactive
26 | CC(=O)O[C@H]1C[C@@H]2CC[C@@H]3[C@H](CC[C@@]4(C)[C@H]3C[C@H]([N+]3(C)CCCCC3)[C@@H]4OC(C)=O)[C@@]2(C)C[C@@H]1[N+]1(C)CCCCC1 | inactive
27 | CN1C2CCC1CC(OC(=O)c1c[nH]c3ccccc13)C2 (configuration not stated) | inactive
28 | N[C@@H](Cc1cnc[nH]1)C(=O)O | inactive
29 | COc1cc(NS(C)(=O)=O)ccc1Nc1c2ccccc2nc2ccccc12 | 29.9 µM (active)
30 | C1CCc2nnnn2CC1 | inactive
31 | CC(C)C[C@H]1C(=O)N2CCC[C@H]2[C@]2(O)O[C@](NC(=O)[C@@H]3C=C4c5cccc6[nH]c(Br)c(c56)C[C@H]4N(C)C3)(C(C)C)C(=O)N12 | 11.9 µM (active)
32 | CC(C)(C)CC(C)(C)c1ccc(OCCOCC[N+](C)(C)Cc2ccccc2)cc1 | inactive
33 | CC[C@H](C)C(=O)O[C@H]1CCC=C2C=C[C@H](C)[C@H](CC[C@@H]3C[C@@H](O)CC(=O)O3)[C@H]21 | inactive

system: Zika virus NS2B-NS3 protease (unlinked complex); test: Confirmatory screen GU AMC qHTS for Zika virus inhibitors (AID 1347153); conditions: Recombinant NS2B-NS3 protease, AMC substrate fluorescence; series mostly up to 57.1 µM; note: nearly all actives have a fitted effect of over 70% in size;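 for potency: enzyme at 25 nM with substrate at 10 µM below its Km of 18.3 µM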
In short: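 Unlinked NS2B-NS3 complex (25 nM) in 10 mM Tris-HCl pH 8.0, 0.01% Tween 20 preincubated 15 min with compound, then 10 microM Bz-Nle-KRR-AMC (Km 18.3 µM). Fluorescence change over 15 min, normalized, Hill-fitted.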

Row | SMILES | Potency
34 | Nc1nc2ncc(CNc3ccc(C(=O)N[C@@H](CCC(=O)O)C(=O)O)cc3)nc2c(=O)[nH]1 | inactive
35 | O=C(Nc1ccc(Oc2ccc(Cl)cc2)c(Cl)c1)c1cc(I)cc(I)c1O | 21.5 µM (active)
36 | CC(C)C[C@H]1C(=O)N2CCC[C@H]2[C@]2(O)O[C@](NC(=O)[C@@H]3C=C4c5cccc6[nH]c(Br)c(c56)C[C@H]4N(C)C3)(C(C)C)C(=O)N12 | inactive

system: Zika virus NS2B-NS3 protease; test: Primary screen GU AMC qHTS for Zika virus inhibitors (AID 1347154); conditions: Zika NS2B-NS3 unlinked protease, AMC fluorogenic substrate; series mostly up to 54.1 µM; note: nearly all actives have a fitted effect of over 70% in size
In short: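 Unlinked Zika NS2B hydrophilic domain/NS3 protease domain noncovalent complex (25 nM final) in 10 mM Tris-HCl pH 8.0, 0.01% Tween 20, with AMC peptide substrate. Fluorescence (ex 340, em 450 nm) change over 15 min, room temperature; percent inhibition fitted to 4-parameter Hill equation.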

Row | SMILES | Potency
37 | Nc1nc2ncc(CNc3ccc(C(=O)N[C@@H](CCC(=O)O)C(=O)O)cc3)nc2c(=O)[nH]1 | 18.1 µM (active)
38 | CCN(CC)CCNC(=O)COc1ccc(Cl)cc1 | inactive
39 | CC(=O)O[C@]1(C(C)=O)CC[C@H]2[C@@H]3C[C@H](C)C4=CC(=O)CC[C@]4(C)[C@H]3CC[C@@]21C | inactive
40 | O=C(Nc1ccc(Oc2ccc(Cl)cc2)c(Cl)c1)c1cc(I)cc(I)c1O | 14.1 µM (active)
41 | C[C@@H]1CN(CCCn2c3ccccc3c3ccccc32)C[C@H](C)N1 | inactive
42 | Nc1ccn([C@@H]2O[C@H](CO)[C@@H](O)C2(F)F)c(=O)n1 | inactive
43 | COc1c(C)c2c(c(O)c1C/C=C(\C)CCC(=O)O)C(=O)OC2 | inactive
44 | C[C@]12CC[C@@H]3c4ccc(O)cc4CC[C@H]3[C@@H]1CC[C@@H]2O | inactive
45 | C1CCc2nnnn2CC1 | inactive
46 | C[C@@H]1C[C@H]2[C@@H]3C[C@H](F)C4=CC(=O)C(Cl)=C[C@]4(C)[C@@]3(F)[C@@H](O)C[C@]2(C)[C@@]1(O)C(=O)CO | inactive
47 | CC(C)(C)CC(C)(C)c1ccc(OCCOCC[N+](C)(C)Cc2ccccc2)cc1 | inactive
